An excerpt weighted towards active compounds, which were near 1.9% of everything screened.
LANA-H2A inh: blockers of LANA interaction with H2A/H2B – biochemical, FP readout, HTS, primary screen. cell-free LANA-H2A/H2B peptide, fluorescence polarization. inhibition, % (test concentration not listed). actives 0.6% (n = 320,000); in the data active = inhibition mostly above about 10%, no sharp cut-off; inactive = mostly below about 6.7%
CR mimetic SO: reduction of superoxide in aged yeast, primary screen, HTS | S. cerevisiae aged cells, superoxide DHE fluorescence; stronger effect = lower value | superoxide response (% of plate mean), % at 10 µM | actives 0.18% (n = 330,000) | AID 2690, 2010;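 active = superoxide response under a set limit, about three screen SD below normal, cut at about 65% in these data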;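 note: yeast aged for seven days with compound at 30 °C before DHE staining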
GLD-1 RNA inh: GLD-1/TGE RNA complex disruptors, primary screen, biochemical, fluorescence polarization | Female germline-specific tumor suppressor gld-1 (Caenorhabditis elegans), Q17339 | purified GLD-1 + fluorescein TGE RNA | inhibition, % at 5.96 µM | actives 0.44% (n = 320,000);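 active = percent inhibition above a per-plate cutoff, the plate mean of test compounds plus 3 SD, cut at about 30% in these data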
MCL1-BIM inh: inhibitors of MCL1 binding to BIM-BH3, primary screen, biochemical, fluorescence polarization | Induced myeloid leukemia cell differentiation protein Mcl-1 (Homo sapiens), Q07820 | GST-MCL1 / FITC-Bim-BH3 fluorescence polarization | inhibition, % at 10.9 µM | actives 0.68% (n = 320,000) | AID 2057, 2009;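 active = inhibition above the mean inhibition of all tested compounds plus 3 SD, set per campaign, cut at about 40% in these data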;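 note: higher means more loss of mP so more displacement of Bim peptide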
Target sequence (Q07820 whole entry, looked up): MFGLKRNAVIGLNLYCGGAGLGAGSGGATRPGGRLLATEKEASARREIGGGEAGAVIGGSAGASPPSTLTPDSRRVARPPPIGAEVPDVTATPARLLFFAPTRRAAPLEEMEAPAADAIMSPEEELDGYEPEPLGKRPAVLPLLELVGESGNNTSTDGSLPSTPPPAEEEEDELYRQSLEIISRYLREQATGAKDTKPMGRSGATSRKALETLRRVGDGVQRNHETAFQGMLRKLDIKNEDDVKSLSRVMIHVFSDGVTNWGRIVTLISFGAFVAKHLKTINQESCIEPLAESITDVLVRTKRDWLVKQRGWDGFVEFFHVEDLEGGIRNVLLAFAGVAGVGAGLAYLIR
BCLXL inh: inhibitors of human Bcl-xL, primary screen, biochemical, fluorescence polarization, HTS. Bcl-2-like protein 1 (Homo sapiens), Q07817. GST-Bcl-xL / FITC-Bim BH3 peptide fluorescence polarization. inhibition, % at 10.9 µM. actives 0.7% (n = 320,000);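 active = inhibition above the mean of all tested compounds plus 3 SD, cutoff set per campaign, cut at about 30% in these data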;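 note: inhibitors lower millipolarization by displacing the labeled peptide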
Target sequence (Q07817 whole entry, looked up): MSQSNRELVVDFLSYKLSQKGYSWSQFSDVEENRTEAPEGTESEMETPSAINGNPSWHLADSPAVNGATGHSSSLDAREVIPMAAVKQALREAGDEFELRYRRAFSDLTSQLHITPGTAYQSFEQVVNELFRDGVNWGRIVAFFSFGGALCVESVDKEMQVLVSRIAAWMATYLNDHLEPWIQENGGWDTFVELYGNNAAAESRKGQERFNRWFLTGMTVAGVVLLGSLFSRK
MEX-5 binding: MEX-5 zinc finger RNA-binding disruptors – biochemical, C. elegans, fluorescence polarization, MLPCN library, primary screen; MEX-5/FITC-TCR2 RNA binding; stronger effect = lower value; AID 1832, 2009; Zinc finger protein mex-5 (Caenorhabditis elegans), Q9XUB2; activity score (negative = inhibition of binding), % at 10 µM; actives 0.38% (n = 300,000);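 active = inhibition past about -25% in most replicates, and total fluorescence under double the plate's negative control median, limit read from the data; inconclusive = replicates evenly split on the limit, or fluorescence at least double controls; inactive = too little inhibition in most replicates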
Numbers stand for hits; i = inactive; ? = inconclusive; nt = no result given; + = active, no number; ! = a repeat was not active.

SMILES | LANA-H2A inh | CR mimetic SO | GLD-1 RNA inh | MCL1-BIM inh | BCLXL inh | MEX-5 binding
CC(C(=O)Nc1nnc(C2CC2)s1)N1C(=O)C2CC=CCC2C1=O (stereo unspecified) | 13 | i | i | i | i | nt
Cc1cc2oc(=O)cc(CN3CCOCC3)c2cc1C(C)C | i | i | i | i | i | i
CN/C(=C/[N+](=O)[O-])NCCSCc1ccc(CN(C)C)o1 | 16.2! | i | i | i | i | i
COCCOC1CCN(C(=O)c2cc(COc3ccc(F)cc3F)on2)CC1 | i | i | i | i | i | i
COc1ccc(CNc2nc3ccccc3n2CCN2CCCCC2)cc1 | i | i | i | i | i | i
C[C@H](CO)N1C[C@H](C)[C@@H](CN(C)C)Oc2c(NS(=O)(=O)c3ccc(F)cc3)cccc2C1=O | i | i | i | nt | nt | nt
CCCC(NC(=O)C(C)N1CCN(S(=O)(=O)c2ccccc2)CC1)c1ccccc1 (stereo unspecified) | i | i | i | i | i | nt
Cc1cccc(NC(=O)CN2C(=O)N/C(=C\c3ccc(-c4cccc(C(=O)O)c4)o3)C2=O)c1 | 113 | i | i | i | i | i
COC(=O)c1ccccc1NC1=C/C(=N\S(=O)(=O)c2cccs2)c2ccccc2C1=O | i | i | i | i | i | i
Cc1cc(N=Cc2c(O)n(-c3ccc4c(c3)OCO4)c(=O)c3ccccc23)ccn1 | i | i | i | i | i | -30.7
Nc1scc2c(C(=O)N/N=C/c3ccc(Cl)cc3)nn(-c3ccccc3)c(=O)c12 | i | i | i | 40.5 | 42.6 | i
CC(=O)NCC1(O)CCCC(C)C1 (stereo unspecified) | 19 | i | i | i | i | i
CCCCc1ccc(N=N/C(C(=O)Nc2ccc(NC(C)=O)cc2OC)=C(/C)O)cc1 | 47 | i | i | i | i | i
Cc1ccccc1N=Cc1c(O)n(-c2nccs2)c(=O)c2ccccc12 | i | i | i | i | i | i
Cc1nc(SCC(=O)N2CCNC2=O)c2ccccc2n1 | 21.0 | i | i | nt | nt | nt
Cc1ccc(NC(=O)CN2C(=O)NC3(CCCc4ccccc43)C2=O)c([N+](=O)[O-])c1 (stereo unspecified) | i | i | i | i | i | i
Cc1ccc(-c2cccc(-c3cc(=O)oc4ccc(C(C)(C)C)cc34)c2)cc1 | nt | i | nt | nt | nt | nt
O=C(c1cccc([N+](=O)[O-])c1)N1CCN(S(=O)(=O)/C=C/c2ccccc2)CC1 | i | i | i | i | i | nt
Cc1ccccc1C(=O)NNc1ncnc2c1cnn2C | 26.3 | i | i | i | i | i
COc1cccc(CN2CC(C(=O)NCc3ncc(C)[nH]3)CCC2=O)c1 (stereo unspecified) | i | i | i | i | i | i
C[C@H](NC(=O)c1cccc([N+](=O)[O-])c1)C(=O)OCC(=O)c1ccccc1Br | i | i | i | nt | nt | nt
CCNc1nn2ccccc2c1/C=C(\C#N)C(=O)OCC | i | i | i | i | i | -63
CCN(CC(=O)Nc1ccc(OC)cc1)C(=O)Cc1coc2cc(C)c(C)cc12 | 55.6 | i | i | i | i | nt
CCOC(=O)C1=C(C)OC(N)=C(C#N)C1c1ccc(C)s1 (stereo unspecified) | i | i | i | i | 31 | i
COc1ccc(CNC(=O)COC(=O)C(CCSC)NC(=O)c2ccco2)cc1OC (stereo unspecified) | 117 | i | i | i | i | nt
SMILES | LANA-H2A inh | CR mimetic SO | GLD-1 RNA inh | MCL1-BIM inh | BCLXL inh | MEX-5 binding
COc1ccccc1C(=O)Nc1nnc(-c2ccccc2)s1 | i | i | i | i | 46.6 | i
Cc1ccc(CSCC(=O)N(C)CC(=O)Nc2ccc(Cl)c(Cl)c2)cc1 | i | i | i | i | i | i
COc1cc(C(=O)Nc2nnc(CC(=O)N3CCOCC3)s2)cc(OC)c1OC | 17 | i | i | i | i | i
C/C(=C\c1ccc2c(c1)OCO2)C1Nc2cccc3cccc(c23)N1 | i | i | i | i | i | nt
CC[C@]12c3[nH]c4cc(-c5ccco5)ccc4c3CCN1C(=O)[C@@H](CC(=O)NCCCN(C)C)C[C@@H]2C(=O)N1CCN(C(=O)c2ccco2)CC1 | nt | i | nt | nt | nt | nt
COc1ccc2c(c1OC)C(=O)N(c1ccc(C)cc1)C2=O | 15.9 | i | i | i | i | i
COCCN1C=C2C(=O)C(C)(OC(=O)CCc3ccccc3)C(=O)C=C2C=C1c1ccc(C#N)cc1 (stereo unspecified) | 101.0 | i | i | i | i | i
c1ccc2c(c1)nc(NCC1CCCO1)c1nnnn12 (stereo unspecified) | i | i | i | i | 40 | i
Cc1cc(/C=C2\SC(=S)N(Cc3ccco3)C2=O)c(C)n1-c1ccccc1 | i | i | 32.4 | i | i | i
CC(C)(C)OC(=O)C[C@H]1C/C=C\C[C@H](CC(=O)N[C@H](CO)Cc2ccccc2)C(=O)N[C@H](Cc2ccccc2)COC1=O | 82.6 | i | i | nt | nt | nt
O=C(NCCc1ccccc1Cl)c1ccc2nc3ccccc3c(=O)n2c1 | i | i | i | i | i | i
CCn1c(C)cc(/C=C2/NC(=O)N(c3ccccc3)C2=O)c1C | i | i | i | i | 31 | i
CCc1nc(N[C@@H](Cc2c[nH]c3ccccc23)C(=O)O)c2oc3ccccc3c2n1 | i | i | i | i | i | i
CCOc1c(C=C(C#N)C#N)c2ccccc2n1CC | i | i | i | i | i | -38.7
N#Cc1ccsc1NC(=O)CSc1nncs1 | i | i | 71 | nt | nt | nt
Cc1cc(-c2nn(-c3ccccc3F)cc2CN2CCN(c3ccncc3)CC2)c(C)s1 | i | i | i | i | i | i
C/C(=N\NC(=O)c1nnn(-c2nonc2N)c1C(C)C)c1ccc2ccccc2c1 | i | i | i | i | i | i
O=C(O)CN1C(=O)c2cccc3c(Br)ccc1c23 | i | i | i | i | i | i
COc1ccccc1C(=O)C1CCCN(C(=O)c2cccnc2SC)C1 (stereo unspecified) | i | i | i | i | i | -41
O=C1/C(=C/c2ccc(Br)cc2)Oc2cc(O)ccc21 | i | i | 75.8 | i | i | -39.8
Cc1cc(C)c(C)c(S(=O)(=O)Nc2cccc(S(=O)(=O)Nc3ccccc3C(=O)O)c2)c1C | i | i | i | nt | nt | nt
CCCC(C)C(=O)Nc1ccncc1 (stereo unspecified) | i | i | i | i | i | i
COc1ccccc1NS(=O)(=O)c1cc(N=N/C(C(=O)Nc2ccc(Cl)cc2)=C(/C)O)ccc1C | i | i | i | nt | nt | nt
O=C(O)CCCCCN1C(=O)C(O)=C(C(=O)/C=C/c2ccccc2)C1c1ccccc1[N+](=O)[O-] (stereo unspecified) | i | i | i | i | i | -40.0
COc1ccc(OC)c(NC(=O)CSc2nccn2Cc2ccco2)c1 | i | i | i | i | i | i
SMILES | LANA-H2A inh | CR mimetic SO | GLD-1 RNA inh | MCL1-BIM inh | BCLXL inh | MEX-5 binding
Cc1[nH][nH]c(=O)c1C(c1ccc(N(C)C)c(Br)c1)c1c(C)[nH][nH]c1=O | 60 | i | i | i | i | i
O=C(Nc1nccs1)c1ccc(-c2ccc(Cl)cc2)o1 | i | i | i | i | i | i
CCOc1ccc(C(=O)OCC(=O)NCCCc2ccccc2)cc1 | i | i | i | i | 116.4 | i
Nc1ccc(S(N)(=O)=O)cc1 | i | i | i | i | i | i
CC1(OC(=O)c2ccco2)C(=O)C=C2C=C(c3ccc(C#N)cc3)OC=C2C1=O (stereo unspecified) | i | i | i | i | i | i
CCc1noc(C)c1C(=O)NNC(=O)COc1ccccc1C | i | i | i | i | i | nt

Screens deposited in PubChem BioAssay by several laboratories.
